# According to PubChem BioAssay (NCATS):
# Unmarked numbers belong to inactive results. Records with an inconclusive call do not appear. Entries that show only a call come without a potency. The source made the active and inactive calls. Unless noted, calls follow the shape of the dose curve; as a rule, active = well fitted curve in the direction sought with a large enough effect; inconclusive = small, poorly fitted or top-dose-only effect, or another doubt; inactive = no such curve, though single readings can be large; an effect the other way counts as inactive or inconclusive.
# How the values were obtained:
# [1] = biological target: Rap guanine nucleotide exchange factor 4 (Homo sapiens) (UniProt Q8WZA2); experiment: Confirmatory qHTS for agonist of cAMP-regulated guanine nucleotide exchange factor 4 (EPAC2) (AID 1645884);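 also: nucleotide exchange releases bodipy-GDP from Rap1 and this lowers its fluorescence; potency is read from the fitted curve at half-maximal effect; nearly all actives have a fitted effect of over 65% in size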
# [2] = biological target: Rap guanine nucleotide exchange factor 3 (Homo sapiens) (UniProt O95398); experiment: Counterscreen qHTS for antagonist of cAMP-regulated guanine nucleotide exchange factor 3 (EPAC1) (AID 1645888);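 also: fluorescence loss as bound BODIPY-GDP is released from Rap1B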
# Procedure, shortened: (§1)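 Rap1B-BODIPY-GDP 250 nM + GDP 50 uM; cpds 7-pt, final 9.74 nM–152 uM (activator mode) or from 7.32 nM upwards (inhibitor mode); RT; FI 480/540 nm at 5 and 30 min, then ± cAMP, reread.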
# [3] = biological target: Rap guanine nucleotide exchange factor 3 (Homo sapiens) (UniProt O95398); experiment: Counterscreen qHTS for agonist of cAMP-regulated guanine nucleotide exchange factor 3 (EPAC1) (AID 1645889); also: nearly all actives have a fitted effect of over 40% in size; also: potency is read from the fitted curve at half-maximal effect
# Procedure, shortened: as §1
# [4] = biological target: Rap guanine nucleotide exchange factor 4 (Homo sapiens) (UniProt Q8WZA2); experiment: Confirmatory qHTS for antagonist of cAMP-regulated guanine nucleotide exchange factor 4 (EPAC2) (AID 1645885); also: nearly all actives have a fitted effect of over 25% in size; also: potency is read from the fitted curve at half-maximal effect
# [5] = biological target: DNA repair nuclease/redox regulator APEX1 (Homo sapiens) (UniProt P27695); experiment: qHTS Validation Assay for Inhibitors of the Human Apurinic/apyrimidinic Endonuclease 1 (APE1) (AID 1705;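 also: TAMRA fluorescence gain over two minutes as APE1 cuts a quenched THF abasic duplex; series mostly up to about 57 µM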)
# Procedure, shortened: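 Read-out: TAMRA fluorescence (525 nm ex, 598 nm em) from cleavage of a quenched THF abasic-site duplex, 50 nM final; activity taken as intensity change between third and first of three reads 60 s apart.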
# [6] = Counterscreen for APE1 Inhibitors: Fluorescent Dye Displacement Validation Assay (AID 1707)
# Procedure, shortened: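 Reaction mixture of 250 nM Thiazole Orange and 50 nM double-stranded abasic-site DNA was dispensed, compounds were pin-transferred, and fluorescence was read at endpoint (480 nm ex, 540 nm em). Reduced fluorescence indicated dye displacement by DNA binding.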
# [7] = biological target: Endonuclease 4 (Escherichia coli (strain K12)) (UniProt P0A6C1); experiment: Counterscreen for APE1 Inhibitors: qHTS Validation Assay for Inhibitors of Endonuclease IV (AID 1708)
# Procedure, shortened: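 Incision of a double-stranded 50 nM TAMRA/BHQ-2 abasic substrate was followed kinetically (525/598 nm, reads every 60 s) after 15 min enzyme–compound preincubation with 2 nM EndoIV in pH 7.5 Tris buffer with MgCl2, DTT and Tween-20; concentration-response format.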
# [8] = qHTS for differential inhibitors of proliferation of Plasmodium falciparum line GB4 (AID 1816); settings: Potency: Plasmodium falciparum GB4 proliferation inhibition;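 also: potency is read from the fitted curve at half-maximal effect; parasite growth measured after 72 h incubation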
# [9] = qHTS for differential inhibitors of proliferation of Plasmodium falciparum line 3D7 (AID 1876); also: potency is read from the fitted curve at half-maximal effect
# [10] = qHTS for differential inhibitors of proliferation of Plasmodium falciparum line W2 (AID 1883); settings: Potency: Plasmodium falciparum W2 proliferation inhibition;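 also: potency is read from the fitted curve at half-maximal effect; parasites grown with compound for 72 h before lysis and staining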
# [11] = biological target: ATP-dependent DNA helicase Q1 (Homo sapiens) (UniProt P46063); experiment: qHTS Validation Assay for Inhibitors of RecQ-Like Dna Helicase 1 (RECQ1) (AID 2353)
# Procedure, shortened: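 RECQ1T1 50 nM; forked duplex (20 bp + 30-nt ss tails) 200 nM, ATP 2 mM final; pH 8.0, 2 mM MgCl2, 2.5 ug/ml poly(dI-dC); 15 min compound preincubation; discontinuous kinetic read over 2 h at RT.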
# [12] = biological target: RecQ-like DNA helicase BLM (Homo sapiens) (UniProt P54132); experiment: qHTS Validation Assay for Inhibitors of Bloom's syndrome helicase (BLM) (AID 2364); also: potency is read from the fitted curve at half-maximal effect
# Procedure, shortened: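 Forked 20-bp duplex substrate (200 nM, TAMRA/BHQ-2) plus 2 mM ATP added after 15 min compound preincubation with 50 nM enzyme, pH 8.0, poly(dI-dC) 2.5 ug/ml. Strand separation followed by fluorescence (525/598 nm) over 2 h, normalized to enzyme-free and DMSO controls.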
# [13] = Validation screen for small molecules that induce DNA re-replication in MCF 10A normal breast cells (AID 463097); also: nearly all actives have a fitted effect of over 60% in size
# Procedure, shortened: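 250 MCF 10A cells/well; compound pin-transferred; 48 hr, 37 C, 5% CO2; Hoechst 40 min; imaged 405/500-530 nm. Hits = more high-intensity nuclei.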
# [14] = biological target: Transient receptor potential cation channel subfamily V member 1 (Homo sapiens) (UniProt Q8NER1); experiment: HTS Assay for Compounds that Act as Enhancers of the Vanilloid Receptor 1 (AID 488979)
# Procedure, shortened: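 Calcium influx kinetics via Fluo-8 (480/520 nm) in TRPV1-expressing cells, 2000/well cultured overnight at 35.5C. Compound-alone read 3 min (agonist phase), followed by EC20 capsaicin challenge for 2 min (enhancer phase).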
# [15] = biological target: Thyrotropin receptor (Homo sapiens) (UniProt P16473); experiment: qHTS Assay for Antagonists of the Thyroid Stimulating Hormone Receptor (AID 488980); also: series mostly up to about 58 µM
# Procedure, shortened: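 TSHR-HEK293 cells; 70 uM RO 20-1724 PDE inhibitor; compound + EC80 TSH (4 nM final); anti-cAMP cryptate antibody/cAMP-d2 in lysis buffer, 30 min RT; HTRF 665/620 nm read.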
# [16] = biological target: Thyrotropin-releasing hormone receptor (Homo sapiens) (UniProt P34981); experiment: qHTS for Small Molecule Agonists and Allosteric Enhancers of Human TRH Receptor: Validation Screen for Agonists (AID 493127;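 active = calcium activation more than 3 SD above the typical response in the agonist read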;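 also: intracellular calcium rise by fluo-8 fluorescence before TRH EC20 addition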); settings: TRH receptor agonist cell assay; at 2 µM; hits give high values
# Procedure, shortened: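 Compounds are added by online pintool to dye-loaded TRHR cells while fluorescence is recorded every second. A rise in calcium signal during the agonist read marks activation; a later 10 nM TRH addition (EC20) serves the separate enhancer mode.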
# [17] = biological target: Galactokinase (Homo sapiens) (UniProt P51570); experiment: qHTS Validation Assay for Inhibitors of Human Galactokinase (GALK) (AID 493189)
# Procedure, shortened: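 Luminescence from leftover ATP (Kinase-Glo Plus, 10 min) served as read-out after a 1 h room-temperature reaction of 5 nM GALK, 100 uM galactose and 35 uM ATP at pH8.0.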
# Chain of Rap guanine nucleotide exchange factor 3 (Homo sapiens) (O95398 whole entry, looked up): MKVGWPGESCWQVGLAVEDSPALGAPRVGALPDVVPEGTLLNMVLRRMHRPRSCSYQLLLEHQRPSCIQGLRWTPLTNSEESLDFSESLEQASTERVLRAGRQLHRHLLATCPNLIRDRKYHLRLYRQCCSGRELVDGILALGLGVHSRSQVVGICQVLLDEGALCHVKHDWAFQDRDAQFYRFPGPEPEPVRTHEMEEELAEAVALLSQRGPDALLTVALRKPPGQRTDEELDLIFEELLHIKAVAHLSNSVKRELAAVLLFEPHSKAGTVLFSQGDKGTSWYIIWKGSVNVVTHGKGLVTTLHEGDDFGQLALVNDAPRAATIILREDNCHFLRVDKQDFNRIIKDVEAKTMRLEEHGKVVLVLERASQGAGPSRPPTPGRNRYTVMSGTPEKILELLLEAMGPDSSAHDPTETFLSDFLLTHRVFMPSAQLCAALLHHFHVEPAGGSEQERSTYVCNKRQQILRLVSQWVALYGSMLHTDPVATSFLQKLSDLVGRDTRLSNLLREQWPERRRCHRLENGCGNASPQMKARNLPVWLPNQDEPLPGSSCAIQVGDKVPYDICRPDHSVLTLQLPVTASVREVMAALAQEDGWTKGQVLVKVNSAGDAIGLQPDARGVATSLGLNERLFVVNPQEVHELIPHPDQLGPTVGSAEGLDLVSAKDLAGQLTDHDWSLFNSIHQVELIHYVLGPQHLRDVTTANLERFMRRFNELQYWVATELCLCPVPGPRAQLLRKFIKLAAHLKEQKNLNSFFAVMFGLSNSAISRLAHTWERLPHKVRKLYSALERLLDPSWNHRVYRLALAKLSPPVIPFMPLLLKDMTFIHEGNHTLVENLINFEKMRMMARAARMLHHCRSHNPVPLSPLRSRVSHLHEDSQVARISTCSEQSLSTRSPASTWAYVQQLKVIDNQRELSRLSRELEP
# Chain of Rap guanine nucleotide exchange factor 4 (Homo sapiens) (Q8WZA2 whole entry, looked up): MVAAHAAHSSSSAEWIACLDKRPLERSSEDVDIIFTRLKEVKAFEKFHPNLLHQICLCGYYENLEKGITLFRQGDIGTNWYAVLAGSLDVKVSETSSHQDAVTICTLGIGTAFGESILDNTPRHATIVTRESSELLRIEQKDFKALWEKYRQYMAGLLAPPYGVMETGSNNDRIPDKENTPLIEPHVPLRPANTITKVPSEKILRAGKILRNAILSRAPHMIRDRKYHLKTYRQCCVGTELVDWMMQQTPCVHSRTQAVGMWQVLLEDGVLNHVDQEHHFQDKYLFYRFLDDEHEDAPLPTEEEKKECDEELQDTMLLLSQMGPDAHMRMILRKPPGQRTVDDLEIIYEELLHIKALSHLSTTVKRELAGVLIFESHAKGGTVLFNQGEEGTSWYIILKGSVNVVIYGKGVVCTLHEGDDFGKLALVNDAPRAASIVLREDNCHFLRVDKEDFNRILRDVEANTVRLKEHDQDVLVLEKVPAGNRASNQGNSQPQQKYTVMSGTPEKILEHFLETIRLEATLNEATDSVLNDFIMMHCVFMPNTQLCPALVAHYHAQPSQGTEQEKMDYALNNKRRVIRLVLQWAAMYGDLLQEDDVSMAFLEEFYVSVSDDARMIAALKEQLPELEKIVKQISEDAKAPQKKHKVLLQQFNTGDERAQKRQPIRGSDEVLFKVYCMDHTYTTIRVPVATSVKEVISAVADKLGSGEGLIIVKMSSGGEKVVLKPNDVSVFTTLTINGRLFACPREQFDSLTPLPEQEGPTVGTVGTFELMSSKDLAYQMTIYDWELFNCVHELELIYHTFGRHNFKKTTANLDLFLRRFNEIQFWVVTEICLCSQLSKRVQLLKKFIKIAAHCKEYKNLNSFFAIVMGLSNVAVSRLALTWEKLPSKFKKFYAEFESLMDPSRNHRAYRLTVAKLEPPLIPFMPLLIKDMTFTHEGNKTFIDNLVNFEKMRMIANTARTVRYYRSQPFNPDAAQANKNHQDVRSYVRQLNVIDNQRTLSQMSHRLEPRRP
# Chain of Thyrotropin-releasing hormone receptor (Homo sapiens) (P34981 whole entry, looked up): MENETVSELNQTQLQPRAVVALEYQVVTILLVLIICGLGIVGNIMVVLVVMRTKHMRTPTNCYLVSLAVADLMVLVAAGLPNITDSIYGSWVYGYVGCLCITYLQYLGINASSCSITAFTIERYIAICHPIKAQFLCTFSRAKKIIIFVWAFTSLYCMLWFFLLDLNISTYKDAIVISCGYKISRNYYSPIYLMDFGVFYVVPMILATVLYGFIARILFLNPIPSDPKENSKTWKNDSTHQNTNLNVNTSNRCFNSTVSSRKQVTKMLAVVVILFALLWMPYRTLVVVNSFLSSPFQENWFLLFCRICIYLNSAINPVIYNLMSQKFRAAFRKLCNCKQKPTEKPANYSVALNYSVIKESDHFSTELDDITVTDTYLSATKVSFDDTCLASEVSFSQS
# Chain of RecQ-like DNA helicase BLM (Homo sapiens) (P54132 whole entry, looked up): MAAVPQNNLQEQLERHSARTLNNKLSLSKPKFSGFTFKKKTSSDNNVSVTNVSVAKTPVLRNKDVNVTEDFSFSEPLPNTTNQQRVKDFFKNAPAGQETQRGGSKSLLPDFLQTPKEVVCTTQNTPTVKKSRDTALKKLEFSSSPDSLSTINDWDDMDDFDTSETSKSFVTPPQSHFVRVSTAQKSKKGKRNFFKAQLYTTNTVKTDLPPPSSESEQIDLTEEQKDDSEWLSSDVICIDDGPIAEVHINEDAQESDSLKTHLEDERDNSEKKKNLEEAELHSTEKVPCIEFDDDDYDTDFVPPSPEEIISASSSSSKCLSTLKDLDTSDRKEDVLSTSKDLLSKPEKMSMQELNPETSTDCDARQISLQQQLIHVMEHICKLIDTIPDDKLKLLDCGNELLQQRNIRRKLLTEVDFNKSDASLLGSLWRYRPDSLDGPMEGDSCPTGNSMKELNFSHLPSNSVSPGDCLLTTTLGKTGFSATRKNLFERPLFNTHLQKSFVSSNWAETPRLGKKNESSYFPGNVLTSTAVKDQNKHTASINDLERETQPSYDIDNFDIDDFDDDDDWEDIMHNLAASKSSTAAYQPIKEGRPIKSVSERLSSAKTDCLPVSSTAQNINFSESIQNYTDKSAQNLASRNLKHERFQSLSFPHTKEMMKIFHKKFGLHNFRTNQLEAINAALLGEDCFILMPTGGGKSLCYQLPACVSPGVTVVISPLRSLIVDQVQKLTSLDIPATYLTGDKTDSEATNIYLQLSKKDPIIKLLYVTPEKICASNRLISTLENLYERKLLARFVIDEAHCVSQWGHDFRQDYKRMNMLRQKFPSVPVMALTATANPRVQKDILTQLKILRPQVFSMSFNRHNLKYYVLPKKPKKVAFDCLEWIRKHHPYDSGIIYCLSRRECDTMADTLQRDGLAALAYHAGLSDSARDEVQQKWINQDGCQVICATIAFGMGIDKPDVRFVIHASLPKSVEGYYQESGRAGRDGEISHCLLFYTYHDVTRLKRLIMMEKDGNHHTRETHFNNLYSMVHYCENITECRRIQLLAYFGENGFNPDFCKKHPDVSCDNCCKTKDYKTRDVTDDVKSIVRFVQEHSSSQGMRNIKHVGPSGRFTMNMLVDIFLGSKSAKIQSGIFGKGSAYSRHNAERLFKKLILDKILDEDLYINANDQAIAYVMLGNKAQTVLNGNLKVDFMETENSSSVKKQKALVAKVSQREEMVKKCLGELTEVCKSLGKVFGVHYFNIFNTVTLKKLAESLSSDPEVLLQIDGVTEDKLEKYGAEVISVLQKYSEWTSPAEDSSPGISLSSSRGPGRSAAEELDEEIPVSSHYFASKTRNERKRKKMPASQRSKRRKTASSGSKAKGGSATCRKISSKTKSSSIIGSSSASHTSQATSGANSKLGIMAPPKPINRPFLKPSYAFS
# Chain of Thyrotropin receptor (Homo sapiens) (P16473 whole entry, looked up): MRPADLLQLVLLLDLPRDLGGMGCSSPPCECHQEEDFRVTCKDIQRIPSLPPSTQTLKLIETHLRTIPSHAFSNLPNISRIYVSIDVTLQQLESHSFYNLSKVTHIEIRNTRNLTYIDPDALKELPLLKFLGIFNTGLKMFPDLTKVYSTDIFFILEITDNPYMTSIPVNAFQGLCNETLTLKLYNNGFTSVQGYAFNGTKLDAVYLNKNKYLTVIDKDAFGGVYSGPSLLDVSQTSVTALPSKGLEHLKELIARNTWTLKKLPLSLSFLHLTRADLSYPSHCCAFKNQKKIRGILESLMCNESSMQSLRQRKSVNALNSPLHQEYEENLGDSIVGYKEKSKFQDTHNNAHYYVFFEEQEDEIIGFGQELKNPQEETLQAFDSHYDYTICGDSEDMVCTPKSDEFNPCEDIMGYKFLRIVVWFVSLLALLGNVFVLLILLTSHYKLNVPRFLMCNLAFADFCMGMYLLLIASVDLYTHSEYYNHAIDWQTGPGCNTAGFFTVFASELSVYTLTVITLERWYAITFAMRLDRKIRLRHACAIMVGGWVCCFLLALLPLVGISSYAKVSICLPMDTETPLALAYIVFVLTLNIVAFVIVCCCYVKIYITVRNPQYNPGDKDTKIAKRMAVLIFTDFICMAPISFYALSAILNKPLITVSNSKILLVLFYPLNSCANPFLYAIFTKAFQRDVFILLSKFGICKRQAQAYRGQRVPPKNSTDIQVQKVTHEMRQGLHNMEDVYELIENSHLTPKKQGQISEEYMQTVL
# Chain of DNA repair nuclease/redox regulator APEX1 (Homo sapiens) (P27695 whole entry, looked up): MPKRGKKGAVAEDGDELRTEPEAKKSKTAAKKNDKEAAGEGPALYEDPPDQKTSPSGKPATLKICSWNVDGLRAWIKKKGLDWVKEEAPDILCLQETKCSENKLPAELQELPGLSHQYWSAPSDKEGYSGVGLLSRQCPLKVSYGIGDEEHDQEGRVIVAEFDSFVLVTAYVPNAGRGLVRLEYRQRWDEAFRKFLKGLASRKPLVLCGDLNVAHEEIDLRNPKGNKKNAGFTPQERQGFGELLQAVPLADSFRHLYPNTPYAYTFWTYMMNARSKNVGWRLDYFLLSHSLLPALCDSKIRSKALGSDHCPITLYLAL
structure (smiles),measurement,setting,value
Cc1cc(C(=O)CCC(=O)N2CCN(S(=O)(=O)c3ccccc3)CC2)c(C)s1,Potency,[1],112 µM (active)
same,Potency,[2],inactive
same,Potency,[3],inactive
COc1ccccc1Oc1nc(-c2cccnc2)nc2ccccc12,Potency,[4],67.5 µM (active)
same,Potency,[2],inactive
O=c1oc2c(O)cccc2cc1-c1nc2ccccc2[nH]1,Potency,[4],inactive
same,"activity change, negative = inhibition",[2],-8.32% [at 30.8 µM]
Oc1ccc(Br)cc1CNc1cccc2cccnc12,Potency,[4],33.8 µM (active)
same,Potency,[2],inactive
Cc1ccnc(NCc2cccc3ccccc23)c1,Potency,[4],inactive
same,Potency,[2],inactive
same,Potency,[3],inactive
N=C1/C(=C\c2ccc(-c3cccc(C(=O)O)c3)o2)C(=O)N=C2SC=C(c3ccccc3)N12,Potency,[1],100 µM (active)
same,Potency,[2],inactive
same,Potency,[3],inactive
CN(C)c1ccc(/C=C(/C(=O)c2ccc(Cl)cc2Cl)n2cncn2)cc1,Potency,[1],112 µM (active)
same,Potency,[2],inactive
same,Potency,[3],70.8 µM (active)
O=S(=O)(c1ccccc1)c1nc(Nc2cccc(O)c2)sc1Cl,Potency,[4],inactive
same,Potency,[2],inactive
CC1CCN(c2ccc3c(c2)S(=O)(=O)c2cccc(C(=O)NC[C@@H]4CCCO4)c2C3=O)CC1,Potency,[4],inactive
same,Potency,[2],inactive
COc1ccc(C(NCC(=O)NC(C)c2ccc(Cl)cc2)c2ccccc2)cc1 (configuration not stated),Potency,[3],inactive
Oc1ccccc1Cc1c(O)ccc2ccccc12,Potency,[2],inactive
N#CC(Cc1ccc(O)c(O)c1)C(=O)N1CCc2ccccc21 (configuration not stated),Potency,[5],inactive
same,outcome,[6],inactive
same,Potency,[7],inactive
same,Potency,[8],7.08 µM (active)
same,Potency,[9],3.55 µM (active)
same,Potency,[10],3.55 µM (active)
same,outcome,[11],inactive
same,Potency,[12],25.1 µM (active)
same,Potency,[13],inactive
same,outcome,[14],inactive
same,outcome,[15],inactive
same,activation,[16],3.94%
same,outcome,[17],inactive
